Hits are enriched below; roughly 7% of the tested compounds scored in any of these assays.
HP1b binding inh: inhibitors of HP1-beta chromodomain binding to methylated histone tails. AID 540317. actives 0.56% (n = 390,000). AlphaScreen HP1-beta / biotin-H3K9me3 peptide binding. Potency, µM (titrated, usually from 114 µM), for inactives: at the highest dose activity change, negative = inhibition, actives largely listed as inhibitors. P83916; note: potency is the fitted concentration of half-maximal effect; nearly all actives have a fitted effect of over 70% in size
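AlphaScreen: HP1-beta (50 nM) preformed 30 min with biotin-H3(1-18)K9me3 peptide (50 nM) in PBS pH 7.4, 0.01% Tween-20. Compound added for 30 min at RT, then streptavidin donor/nickel chelate acceptor beads (10 ug/mL) for 30 min.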
PLK1 PBD inh: inhibitors of human PLK1 polo-box domain binding. Plk1 PBD binding of FITC phosphopeptide, fluorescence polarization. actives 2.8% (n = 360,000). Potency, µM, inactives show max response, negative = inhibition, usual class: inhibitors; note: potency is the fitted concentration of half-maximal effect; series mostly up to about 57 µM; % is set by controls: 0 for no effect and ±100 for the full control effect; nearly all actives have a fitted effect of over 65% in size
JMJD2A Tudor inh: JMJD2A Tudor domain (human) inhibition; actives 4.4% (n = 390,000); AlphaScreen JMJD2A-Tudor / H3K4me3 peptide binding; Potency, µM (series often up to 114 µM), for the others: at the highest dose activity change, negative = inhibition, usual class: inhibitors; O75164; note: potency is the fitted concentration of half-maximal effect; % is set by controls: 0 for no effect and ±100 for the full control effect; nearly all actives have a fitted effect of over 50% in size
Target sequence (O75164 whole entry, looked up, the tested form may be a part): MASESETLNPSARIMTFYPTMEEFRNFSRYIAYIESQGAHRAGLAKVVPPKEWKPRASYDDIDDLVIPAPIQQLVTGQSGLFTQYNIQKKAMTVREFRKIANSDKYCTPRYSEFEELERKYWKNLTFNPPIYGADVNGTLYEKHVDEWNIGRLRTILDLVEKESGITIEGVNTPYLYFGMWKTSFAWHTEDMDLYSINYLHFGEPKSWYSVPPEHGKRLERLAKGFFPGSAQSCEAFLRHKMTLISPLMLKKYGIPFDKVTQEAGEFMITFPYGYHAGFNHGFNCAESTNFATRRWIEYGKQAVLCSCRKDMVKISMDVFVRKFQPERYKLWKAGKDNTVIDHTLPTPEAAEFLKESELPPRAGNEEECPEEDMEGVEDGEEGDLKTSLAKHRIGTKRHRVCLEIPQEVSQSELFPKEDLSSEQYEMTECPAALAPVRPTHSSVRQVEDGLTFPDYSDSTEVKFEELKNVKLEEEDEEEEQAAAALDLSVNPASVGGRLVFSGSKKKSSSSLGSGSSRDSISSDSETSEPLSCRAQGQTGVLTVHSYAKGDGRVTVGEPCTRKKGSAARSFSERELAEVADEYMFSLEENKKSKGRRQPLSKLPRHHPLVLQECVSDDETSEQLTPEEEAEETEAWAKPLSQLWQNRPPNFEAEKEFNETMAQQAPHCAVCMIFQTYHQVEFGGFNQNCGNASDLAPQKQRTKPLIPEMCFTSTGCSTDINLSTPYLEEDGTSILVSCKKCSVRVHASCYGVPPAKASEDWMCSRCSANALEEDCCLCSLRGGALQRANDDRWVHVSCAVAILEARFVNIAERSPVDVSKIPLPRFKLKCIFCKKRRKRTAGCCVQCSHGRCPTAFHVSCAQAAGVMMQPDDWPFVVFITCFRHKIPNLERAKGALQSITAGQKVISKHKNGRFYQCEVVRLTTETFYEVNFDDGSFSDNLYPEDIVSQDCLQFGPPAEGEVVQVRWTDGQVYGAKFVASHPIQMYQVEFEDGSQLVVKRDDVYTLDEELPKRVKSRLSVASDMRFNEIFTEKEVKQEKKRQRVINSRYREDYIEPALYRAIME
GCN5L2 inh: inhibitors of human GCN5L2 histone acetyltransferase | GCN5L2 HAT assay, ThioGlo1 CoA-SH fluorescence | actives 0.21% (n = 390,000) | Q92830 | AID 504327 | Potency, µM (highest dose often 58.9 µM), for the others: at the top dose activity change, negative = inhibition, most hits filed as inhibitors; note: potency is the fitted concentration of half-maximal effect; % is set by controls: 0 for no effect and ±100 for the full control effect
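Preincubate 20nM GCN5L2 with compound 15 min, RT → add 50uM ThioGlo1 + 75uM H3(1-25) + 70uM acetyl-CoA → read fluorescence 0 and 20 min. Primary qHTS; fluorescent artifacts likely.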
PI5P4Ka inh: blocks human PI5P4K alpha kinase activity; AID 652105; max response, %; P48426; PI5P4Kalpha enzyme, ADP-Glo luminescence, 60 min; stronger effect = lower value; actives 1.2% (n = 330,000); active = max response of -50% or lower; inconclusive = between -30% and -50%; inactive = -30% or higher; note: value at the top dose of about 77 µM; % is set by controls: 0 for no effect and ±100 for the full control effect
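qHTS, 1536-well: enzyme/substrate mix, compound by pin tool, 5 microM ATP final; RT 60 min; ADP-Glo reagents 1 (45 min) then 2 (30 min); luminescence.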
BAZ2B inh: blocks human BAZ2B; AID 504333; actives 4.4% (n = 360,000); Potency, µM (top dose mostly 114 µM), for the others: at the top dose activity change, negative = inhibition, actives largely listed as inhibitors; Q9UIF8; AlphaScreen BAZ2B-H3K14Ac peptide displacement; note: potency is the fitted concentration of half-maximal effect; % is set by controls: 0 for no effect and ±100 for the full control effect; nearly all actives have a fitted effect of over 60% in size
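BAZ2B 50 nM plus b-H3(5-23)K14Ac 50 nM, PBS pH 7.4/0.01% Tween-20, 30 min RT; compound added (max 110 uM), 30 min RT; streptavidin donor/Ni-chelate acceptor beads 10 ug/mL final, 20 min dark; AlphaScreen read.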
The depositor's hits bear a star; u = inconclusive; x = no result shown; [ ] = another dose, or the depositor's remark. Unless noted, calls come from the whole dose curve; as a rule, active = well fitted curve in the direction sought with a large enough effect; inconclusive = small, poorly fitted or top-dose-only effect, or another doubt; inactive = no such curve, though single readings can be large; an effect the other way counts as inactive or inconclusive.

SMILES	HP1b binding inh	PLK1 PBD inh	JMJD2A Tudor inh	GCN5L2 inh	PI5P4Ka inh	BAZ2B inh
CCCC(=O)Nc1c(C)n[nH]c1C	-9%	27µM*	u	-8%	-1	-4%
O=c1[nH]n(-c2ccccn2)c(=O)c2ccccc12	-21%	30µM*	79µM*	-3%	-9	x
O=C(c1ccc(S(=O)(=O)Nc2ccccc2F)cc1)N1CCCC1	24%	4%	7%	1%	0	5%
CC(=O)Nc1ccc2c(COC(=O)CC3Sc4ccccc4NC3=O)cc(=O)oc2c1 (configuration not stated)	u	-21%	79µM*	-7%	u	56µM*
COc1cccc(CNCc2ccccn2)c1OC	23%	-6%	56µM*	0%	x	u
N#CC(Cc1ccccc1)(Cc1ccccc1)C(=O)NN	26%	-8%	-7%	-5%	-2	-2%
Cc1ccc(NC(=O)N/C=C/c2ccco2)c(C)c1	2%	-13%	u	2%	x	-35%
COc1ccc(OC)c(C(=O)c2ccc(C(=O)c3cc(OC)ccc3OC)cc2)c1	12%	0%	-15%	-5%	x	-2%
Cc1csc(N2CCN(c3cc4nc(-c5ccncc5)[nH]c4cc3Cl)CC2)n1	25%	-19%	79µM*	-7%	-7	u
Cc1ccc(C2CC(=O)N3CN(Cc4ccco4)CSC3=C2C#N)cc1 (configuration not stated)	u	27µM*	56µM*	-20%	x	-8%
COc1cc(NC(=O)c2cc([N+](=O)[O-])ccc2NC(=O)CNCc2ccccn2)cc(OC)c1	6%	-5%	79µM*	-13%	1	u
CC(C)NC(=O)C1CCC(Cn2c(=O)c3sccc3n(CC(=O)NCc3ccccc3)c2=O)CC1 (configuration not stated)	10%	x	-14%	3%	x	-3%
O=c1[nH]c(=S)n(-c2ccc(Br)cc2)c2ncccc12	37%	-6%	-18%	x	0	x
Cc1ccc(Cl)cc1NS(=O)(=O)c1cc2c(cc1Cl)CCC(=O)N2	x	x	-18%	x	x	x
O=[N+]([O-])c1c(NCCCO)cc(Sc2ccc(Cl)cc2)c2nonc12	22%	2.4µM*	-25%	4%	-5	-4%
Cc1cc(C)c2c(-n3cccc3)c(C(=O)NCCCN3CCCCC3C)sc2n1 (configuration not stated)	32%	x	-20%	-11%	x	u
COc1ccc(CNC(=O)CCC(=O)Nc2nnc(C(F)(F)F)s2)cc1	28%	-7%	-6%	3%	6	4%
COc1cc([N+](=O)[O-])cc(/C=N/NC(=O)Cn2nc(C)cc2C)c1O	23%	-3%	79µM*	-10%	-11	71µM*
CCC1CCCCN1C(=O)N[C@@H](CCSC)C(=O)OC (some centres not stated)	17%	1%	-12%	0%	-4	-3%
Cc1cc(OCC(O)CN(CCO)CCO)ccc1Cl (configuration not stated)	17%	-9%	-27%	-5%	0	13%
O=C(N/N=C/c1c(O)ccc2ccccc12)Nc1ccccc1	41%	0%	-30%	x	-3	x
COc1ccc(C)cc1NC(=O)Cn1c(=O)ccc2cc(S(=O)(=O)N3CCCC3)ccc21	3%[57 µM]	x	-30%	-2%	x	-14%
N#CCc1ccc(Oc2ncc(C(F)(F)F)cc2Cl)cc1	-7%	-13%	0%	-5%	3	33%
COC(=O)CCc1nc2ccccc2[nH]c1=O	32%	-2%	-1%	-2%	x	9%
CC(Oc1cccnc1[N+](=O)[O-])C(=O)N1CCc2ccccc21 (configuration not stated)	40%	-7%	-12%	-1%	5	x
SMILES	HP1b binding inh	PLK1 PBD inh	JMJD2A Tudor inh	GCN5L2 inh	PI5P4Ka inh	BAZ2B inh
O=C(CCc1n[nH]c(=O)[nH]c1=O)N1CCCCC1	63%	-18%	-17%	-2%	-2	9%
CCOC(=O)c1cc2c(=O)c3cc(C)ccc3oc2nc1C	17%	5.3µM*	u	3%	u	4%
COc1ccc(/C=N/n2c(N)nc(-c3ccccc3)c2-c2ccccc2)cc1	-12%	-1%	u	-11%	0	u
COC(=O)C1=C(C)N(CCCC(=O)O)C(=O)NC1c1cccc(Cl)c1Cl (configuration not stated)	49%	2%	-17%	x	-98*	x
O=C(O)CCn1nnc(-c2ccccc2)n1	-7%	21µM*	-18%[11.4 µM]	-2%	-14	-16%
Cc1cc(C)cc(NC(=O)C2C3C=CC(O3)C2C(=O)O)c1 (configuration not stated)	36%	6%	-14%	u	-3	-13%
CC(C)CC(=O)N1CCN(Cc2ccccc2[N+](=O)[O-])CC1	32µM*	-15%	1.3µM*	1%	-1	25µM*
CCN(CC)S(=O)(=O)c1ccc(C(=O)NCC2(N3CCOCC3)CCCCC2)cc1	5%	-5%	-23%	-3%	-2	1%
COc1ccc(OC)c(-c2c3c([nH]c(=S)c2C#N)CCCC3)c1	9%	27µM*	-32%	-9%	-58*	u
CC[C@H](C)[C@H]1CNC(=O)C(=O)N1CC1CCN(CCCc2ccc(OC)c(OC)c2)CC1	-4%	-21%	79µM*	x	-4	x
COCCn1c(SCC(=O)c2ccc3c(c2)OCCO3)nnc1C(C)C	-8%	0%	79µM*	-14%	-8	0%
CCCCCCNc1c([N+](=O)[O-])cc(C)cc1[N+](=O)[O-]	8.9µM*	u	13µM*	x	-7	x
O=C(O)c1ccc(Nc2ncnc3c2cnn3Cc2ccccc2)cc1	u	30µM*	50µM*	-10%	x	-12%
O=C(/C=C/c1ccc(O)c(O)c1)O[C@H](Cc1ccc(O)c(O)c1)C(=O)O	x	x	x	-16%	x	3.5µM*
O=C(O)CN1C(=O)/C(=C\c2cn(-c3ccccc3)nc2-c2ccccc2)SC1=S	-21%[57 µM]	21µM*	50µM*	-12%	u	u
Cc1ccccc1OCC(=O)Nc1cccc(NC(=O)c2ccco2)c1	14%	-7%	-28%	6%	2	-12%
Cc1ccc(C)c(N2CCN(C(=O)Cn3cnc4nc5c(cc4c3=O)CCCC5)CC2)c1	15%[57 µM]	x	-27%	2%	x	-26%
COc1cc(S(=O)(=O)N2CCN(Cc3ccccc3)CC2)ccc1Br	18%	-6%	-11%	-3%	-2	4%
OC(c1ccc(Cl)c(F)c1)c1ncc(-c2cccc(C(F)(F)F)c2)[nH]1 (configuration not stated)	x	4%	x	x	19	x
O=C(O)C(SC(C(=O)O)c1ccccc1)c1ccccc1 (configuration not stated)	11%	-25%	56µM*	x	-9	x

Screens as filed in PubChem BioAssay.
